Test results as given in PubChem BioAssay.
Unmarked numbers belong to inactive results. How the calls were made is not given here.

The molecules below were run against Pantothenate synthetase (Mycobacterium tuberculosis (strain ATCC 25618 / H37Rv)) (UniProt P9WIL5) (assay: Recombinant Mtb pantothenate synthetase (PanC) inhibitors, coupled enzyme, confirmatory (AID 375;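 further: 0% = full reaction with vehicle and 100% = no enzyme background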)). Details: coupled enzyme assay; at 10 µM, stronger effect = higher value.
Chain of Pantothenate synthetase (Mycobacterium tuberculosis (strain ATCC 25618 / H37Rv)) (P9WIL5 whole entry, looked up): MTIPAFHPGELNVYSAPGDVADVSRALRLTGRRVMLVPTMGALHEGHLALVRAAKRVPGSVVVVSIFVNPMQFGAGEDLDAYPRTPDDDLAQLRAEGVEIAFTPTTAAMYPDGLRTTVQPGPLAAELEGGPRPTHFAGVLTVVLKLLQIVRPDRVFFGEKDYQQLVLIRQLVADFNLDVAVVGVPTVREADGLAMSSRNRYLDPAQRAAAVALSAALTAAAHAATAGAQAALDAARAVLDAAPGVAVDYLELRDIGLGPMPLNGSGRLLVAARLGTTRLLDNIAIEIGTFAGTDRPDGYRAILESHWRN
CCCS(=O)(=O)Nc1c(C(=O)O)[nH]c2ccccc12 showed an inhibition of 0%.
CCOC(=O)c1c(NC(=O)c2cccs2)sc(C)c1C showed an inhibition of 0%.
With O=C(OCN1C(=O)c2ccccc2C1=O)C1CCCCC1 the inhibition was 1%.
In the case of CCCc1nc(NCc2ccncc2)c2nnn(Cc3ccccc3F)c2n1, the inhibition is reported as 0%.
For CCn1cc(C(=O)O)c(=O)c2cnc(N3CCNCC3)nc21, the inhibition was 1%.
CCOC(=O)c1ccc(NC(=O)CSCc2ccco2)cc1 showed an inhibition of 0%.
COc1ccc(S(=O)(=O)NCC(c2cccnc2)N2CCN(c3ccc(F)cc3)CC2)cc1C (stereo not given) gave an inhibition of 0%.
O=C1CC(N2CCN(C3CCc4ccccc4C3)CC2)C(=O)N1c1ccccc1 (stereo not given) showed an inhibition of 0%.
Molecule Cc1cc(OCC(=O)N2CCCC2)cc(C)c1Cl has an inhibition of 2%.
CCc1[nH]nc2c1C(c1cccc(OC(=O)N3CCOCC3)c1)C(C#N)=C(N)O2 (stereo not given) gave an inhibition of 1%.
Molecule CCOC(=O)N1CCC(N(C(=O)Nc2ccc(Cl)c(Cl)c2)C(C)CC)CC1 (stereo not given) has an inhibition of 4%.
c1ccc(-c2cn3c4c(sc3n2)CCCC4)cc1 showed an inhibition of 3%.
CCCCNC(=O)c1cc(-c2ccc(F)cc2)on1 showed an inhibition of 6%.
N#CC(C(=O)Nc1ccccc1)=C1CCCCC1 gave an inhibition of 7%.
COc1cc(C2NC(=O)NC(C)=C2C(=O)OCC2CCCO2)ccc1O (stereo not given) showed an inhibition of 0%.
Molecule NS(=O)(=O)c1cc2c(cc1Cl)NC(C1C[C@H]3C=C[C@@H]1C3)NS2(=O)=O (stereo not given in full) has an inhibition of 0%.
Work on Cc1onc(-c2ccccc2Cl)c1C(=O)Nc1cccnc1 yielded an inhibition of 5%.
For CCn1c(CCNC(=O)c2ccc(OC)c(OC)c2)nc2ccccc21, the inhibition was 3%.
CCCn1c(=O)c2[nH]c(C3CCCC3)nc2n(CCC)c1=O showed an inhibition of 7%.
For CC1=C(C(N)=O)C(c2cccnc2)n2nc(SCc3ccccc3Cl)nc2N1 (stereo not given), the inhibition was 0%.
For CCS(=O)(=O)c1nc2ccccc2n1CC(=O)N1CCCCC1, the inhibition was 6%.
Molecule C=CCc1cc(OC)ccc1OCC(O)CN1CCN(c2ccc(OC)cc2)CC1 (stereo not given) has an inhibition of 1%.
COc1ccccc1NC(=O)N1CCN(c2ccccc2F)CC1 showed an inhibition of 0%.
For COCC(=O)N(Cc1nc2ccccc2c(=O)[nH]1)Cc1cccs1, the inhibition was 0%.
COc1cc2c(cc1OC)CN(C(=O)CSc1nnc3scc(-c4ccccc4)n13)CC2 was tested, and the inhibition was 0%.
Molecule COC(=O)[C@@H](N)Cc1ccc(O)cc1 has an inhibition of 0%.
With O=C(CCCN1CCC(O)(c2ccc(Cl)cc2)CC1)c1ccc(F)cc1 the inhibition was 0%.
Molecule CCOc1cc(S(=O)(=O)Nc2ccccn2)ccc1F has an inhibition of 0%.
Cc1ccc(NC(=O)COS(=O)c2ccc(C)cc2)cc1 (stereo not given) gave an inhibition of 0%.
Cc1cc(C)n(C(=O)CNC(=O)C2COc3ccccc3O2)n1 (stereo not given) was tested, and the inhibition was 1%.
Work on Oc1c(I)cc(Cl)c2cccnc12 yielded an inhibition of 4%.
Cn1c(=O)n(CCN2CCOCC2)c(=O)c2c1nc1n2CCN1c1ccccc1 was tested, and the inhibition was 2%.
For COc1ccc(-c2cc(C(F)F)n3ncc(C(=O)NCC4CCCO4)c3n2)cc1 (stereo not given), the inhibition was 4%.
Molecule CC(C)(C)c1ccc(C(O)CCCN2CCC(C(O)(c3ccccc3)c3ccccc3)CC2)cc1 (stereo not given) has an inhibition of 0%.
In the case of Cc1nc2c(c(=O)n1CC1CCCO1)c1nc3ccccc3nc1n2CC(C)C (stereo not given), the inhibition is reported as 0%.
In the case of Cc1onc(-c2ccccc2)c1C(=O)NCc1cccnc1, the inhibition is reported as 10%.
CC1(C)Cc2c(sc3c2C2=NCCN2C=N3)CS1 showed an inhibition of 3%.
In the case of CC(Sc1nc(-c2ccccc2)cc(C(F)(F)F)n1)C(=O)N1CCCC1 (stereo not given), the inhibition is reported as 1%.
Work on Cn1c(=O)[nH]c2cc3ccccc3cc21 yielded an inhibition of 0%.
Work on CC(O)CN1C(=O)C(CC(=O)Nc2ccc(Cl)cc2)SC1=Nc1ccccc1 (stereo not given) yielded an inhibition of 0%.
